Assay results from PubChem BioAssay.
The source made the active and inactive calls.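 Rule for the calls: active = compounds whose cell count with miR-34 switched on is under 0.7 times the count with it off; inactive = the rest.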

Test: viability loss with induced miR-34 in A549 – imaging, A549 dox-inducible miR-34, nuclei and caspase counts, primary screen (AID 1347080); note: test concentration not given here
Conditions: A549 miR-34 inducible, Hoechst nuclei count, 48 h
[1] = stronger effect = lower value, cell number ratio, induced over uninduced
[2] = measured here: relative caspase fold change +Dox/-Dox
[3] = measured here: total cells with miR-34 induction, stronger effect = lower value
[4] = measured here: total cells without miR-34 induction

| SMILES | fold change [1] | fold change [2] | cell count [3] | cell count [4] |
| --- | --- | --- | --- | --- |
| CCCCC[C@H](O)/C=C/[C@H]1C2COC(C2)[C@@H]1C/C=C\CCCC(=O)O (stereo partly drawn) | 0.904 (inactive) | 0.954 | 5380 | 5950 |
| CS(=O)(=O)NC(=O)CCC/C=C\C[C@H]1C(=O)C[C@@H](O)[C@@H]1/C=C/[C@@H](O)COc1ccccc1 | 0.897 (inactive) | 1.55 | 5660 | 6300 |
| CCCCCCCCCC(=O)N[C@@H](Cc1c[nH]c2ccccc12)C(=O)N[C@@H](CC(N)=O)C(=O)N[C@@H](CC(=O)O)C(=O)N[C@@H]1C(=O)NCC(=O)N[C@@H](CCCN)C(=O)N[C@@H](CC(=O)O)C(=O)N[C@H](C)C(=O)N[C@@H](CC(=O)O)C(=O)NCC(=O)N[C@H](CO)C(=O)NC([C@@H](C)CC(=O)O)C(=O)N[C@@H](CC(=O)c2ccccc2N)C(=O)OC1C (stereo partly drawn) | 0.953 (inactive) | 0.725 | 8550 | 8980 |
| O=C(NCCN1CCC(n2c(=O)[nH]c3cc(Cl)ccc32)CC1)c1ccc(F)cc1 | 0.968 (inactive) | 1.46 | 6040 | 6240 |
| CCCCC[C@](C)(O)/C=C/[C@H]1C(=O)C[C@H](O)[C@@H]1C/C=C\CCCC(=O)O | 1.01 (inactive) | 0.91 | 5200 | 5160 |
| CCCCC[C@H](O)/C=C/[C@@H]1[C@H]2C/C=C\CCCC(=O)O[C@H]2C[C@H]1O | 0.977 (inactive) | 1.29 | 5860 | 5990 |
| O=C(O)c1ccc2c(c1)CCCC2 | 0.93 (inactive) | 0.342 | 5260 | 5660 |
| CCCCC[C@@H](O)/C=C/[C@@H]1[C@H](C/C=C\CCCC(=O)O)[C@@H](O)C[C@H]1O | 0.832 (inactive) | 1.39 | 5000 | 6010 |
| CCCCCCCCCCCCCCCCC/C=C\C(=O)O | 0.872 (inactive) | 1 | 5170 | 5930 |
| CCCCC(C)(C)[C@H](O)/C=C/[C@@H]1[C@@H](C/C=C\CCCC(=O)O)[C@H](O)C[C@H]1O | 0.901 (inactive) | 1.73 | 5660 | 6290 |
| O=Cc1cccc2[nH]ccc12 | 1.14 (inactive) | 0.821 | 6070 | 5350 |
| C[C@@H](O)CCC[C@H](O)/C=C/C1=C(C/C=C\CCCC(=O)O)C(=O)CC1 | 0.915 (inactive) | 1.31 | 5730 | 6260 |
| O=C(O)CCC/C=C\CC1C(=O)C[C@@H](O)[C@@H]1/C=C/[C@@H](O)COc1ccccc1 (stereo partly drawn) | 0.868 (inactive) | 1.75 | 5400 | 6220 |
| CCCCCCCC/C=C\CCCCCCCCCCCCCC(=O)NCCS(=O)(=O)O | 0.871 (inactive) | 0.338 | 5170 | 5940 |
| CCCCCC(=O)CC[C@@H]1[C@@H](CCCCCCC(=O)O)[C@@H](O)C[C@H]1O | 0.953 (inactive) | 1.23 | 6140 | 6450 |
| CCCCC[C@H](O)/C=C/[C@H]1[C@H](O)CC(=O)[C@H]1CCCCCCC(=O)O | 1.03 (inactive) | 0.989 | 5570 | 5390 |
| CCCCCC(=O)CC[C@H]1C(=O)C=C[C@@H]1C/C=C\CCCC(=O)O | 0.989 (inactive) | 0.66 | 5270 | 5330 |
| CCCCCCCCCCCCCCP(=O)(O)O | 0.898 (inactive) | 0.729 | 4910 | 5470 |
| CCCCCCCC/C=C\CCCCCCCC(=O)OCC(O)COP(=O)(O)O (stereo not drawn) | 1.12 (inactive) | 0.696 | 5760 | 5140 |

| SMILES | fold change [1] | fold change [2] | cell count [3] | cell count [4] |
| --- | --- | --- | --- | --- |
| COc1ccc2cc(C(C#N)OC(=O)CC3OC3c3ccccc3)ccc2c1 (stereo not drawn) | 0.909 (inactive) | 0.7 | 5490 | 6040 |
| CCCCCCCC/C=C/CCCCCCCC(=O)O | 1.1 (inactive) | 0.875 | 6340 | 5750 |
| O=C(O)CCC/C=C\C[C@H]1[C@@H](O)CC(=O)[C@@H]1/C=C/[C@@H](O)COc1cccc(C(F)(F)F)c1 | 1.01 (inactive) | 1.13 | 6530 | 6490 |
| O=c1[nH]cc(CO)c(=O)[nH]1 | 1.01 (inactive) | 1.05 | 5770 | 5720 |
| O=C(O)CCC/C=C\C[C@@H]1[C@@H](CC[C@@H](O)CCc2cccc(C(F)(F)F)c2)[C@H](O)C[C@@H]1O | 0.926 (inactive) | 1.34 | 6330 | 6830 |
| COc1ccc(/C=C/c2cc(Cl)cc(Cl)c2)cc1 | 1.04 (inactive) | 0.753 | 5410 | 5220 |
| CCNC(=O)CCC/C=C\C[C@@H]1[C@@H](CC[C@@H](O)CCc2ccccc2)[C@H](O)C[C@@H]1O | 0.901 (inactive) | 1.65 | 5780 | 6420 |
| CC[C@@H]1/C=C(\C)C[C@H](C)C[C@H](OC)[C@H]2O[C@@](O)(C(=O)C(=O)N3CCCC[C@H]3C(=O)O[C@H](/C(C)=C/[C@@H]3CC[C@@H](O)[C@H](OC)C3)[C@H](C)[C@@H](O)CC1=O)[C@H](C)C[C@@H]2OC | 0.914 (inactive) | 1.28 | 3590 | 3930 |
| O=C(O)CCC/C=C\C[C@H]1C(=O)C=C[C@@H]1/C=C/[C@@H](O)CCc1ccccc1 | 0.944 (inactive) | 0.959 | 5880 | 6220 |
| CCCCC/C=C\C/C=C\C/C=C\CCCC/C=C\CCC(=O)O | 0.938 (inactive) | 0.754 | 5780 | 6170 |
| CC(C)ON(CC(=O)NO)S(=O)(=O)c1ccc(-c2ccccc2)cc1 | 0.989 (inactive) | 1.73 | 6160 | 6240 |
| CC(=O)O[C@@]12C[C@@H](C)[C@@]3(O)[C@@H](C=C(CO)C[C@]4(O)C(=O)C(C)=C[C@@H]34)[C@@H]1C2(C)C | 0.95 (inactive) | 1.47 | 5200 | 5470 |
| CC#CCC(C)[C@@H](O)/C=C/[C@@H]1[C@H]2C/C(=C/CCCC(=O)O)C[C@H]2C[C@H]1O (stereo partly drawn) | 0.965 (inactive) | 2.36 | 5460 | 5660 |
| CCCCCCCCCCCCCCCCCC(=O)NCCS(=O)(=O)O | 1.11 (inactive) | 0.61 | 6120 | 5530 |
| CCCCC[C@H](O)/C=C/[C@@H]1[C@H](C/C=C\CCCC(=O)NCCO)[C@@H](O)C[C@H]1O | 1.11 (inactive) | 0.881 | 6440 | 5790 |
| O=C(O)CCC/C=C\C[C@H]1C(=O)C=C[C@@H]1/C=C/[C@@H](O)COc1ccccc1 | 0.91 (inactive) | 1.28 | 5700 | 6260 |
| O=C(CCCCCc1ccccc1)c1nc2ncccc2o1 | 1.06 (inactive) | 0.866 | 5480 | 5190 |
| CCCCCC#CCC#CCC#CCCCCCCC(=O)O | 0.97 (inactive) | 0.33 | 5730 | 5910 |
